Source: PubChem BioAssay
This excerpt belongs to a sample that is enriched for hits.
ST2 IL33 inh: inhibitors of human ST2 (IL1RL1) binding to IL-33, primary screen, biochemical, AlphaLISA; AID 1259354, 2018; inhibition, % for hits at 17 µM; AlphaLISA ST2-Fc/biotin-IL-33 interaction, 1 h; 2.3% of 78,000 active; in the data active = inhibition above about 30%
An asterisk follows results filed as active; i = inactive; ! = not confirmed by another sample.

SMILES	ST2 IL33 inh
O=c1cc(-c2ccc(O)cc2)oc2c([C@@H]3O[C@H](CO)[C@@H](O[C@@H]4O[C@H](CO)[C@@H](O)[C@H](O)[C@H]4O)[C@H](O)[C@H]3O)c(O)cc(O)c12	50%*
Cc1ccc(C(=O)Nc2nc(-c3ccc(F)cc3)cs2)o1	i
COc1ccccc1OCCOc1ccc([N+](=O)[O-])cc1/C=C1/C(=O)N(c2ccccc2)N=C1C	i
O=C(CN1CCN(Cc2ccccc2Cl)S1(=O)=O)Nc1ccccc1F	i
Cn1c(SCC(=O)Nc2ccc(Cl)c(Cl)c2)nc2c([nH]c3ccccc32)c1=O	i
CNC(=O)CC(C)N(C)C(=O)c1cccc(-c2ccccc2)c1 (configuration not stated)	i
C/C=C/c1ccc(OCc2ccccc2)c(OC)c1	i
Nc1ccnn1-c1ccccc1	i
NC(=O)CSc1nnc2c(n1)[nH]c1ccccc12	i
CC(C(=O)O)n1cc(-c2ncc[nH]2)c2ccccc21 (configuration not stated)	i
COc1cccc(/C=C2/SC(N3CCCC3)=NC2=O)c1OC	i
N#C/C(=C\c1cccs1)c1nc(-c2ccc(Cl)c(Cl)c2)cs1	i
COc1cc(/C=C2\C(=O)N(c3ccccc3)N=C2C)cc(Br)c1O	i
COc1ccc(NC2CCCN(C3CCN(c4ccccc4C)CC3)C2)cc1OC (configuration not stated)	34%*
C(=C\c1ccccc1)/Sc1ccc2ccccc2n1	34%*
O=C(O)c1cccc2c1NC(c1ccccc1Br)C1CC=CC21 (configuration not stated)	i
COc1ccc(C(=O)Nc2ccc(Cl)c(-c3nc4ncccc4o3)c2)cc1OC	i
COc1ccc(C2SCCN2S(=O)(=O)c2ccc(C)cc2)cc1[N+](=O)[O-] (configuration not stated)	i
Cc1cccc2[nH]c(-c3ccc(NC(=O)c4ccc([N+](=O)[O-])cc4)cc3)nc12	i
O=C(C1=CCCCC1)N1CCC2(CCCN(Cc3ccc(F)c(F)c3)C2)C1 (configuration not stated)	i
CCOc1ccc(/C=C2/OC(=O)c3c2cc(C)[nH]c3=O)cc1OC	51%*
CCOc1ccc(C(=O)Nc2ccc3oc(-c4ccncc4)nc3c2)cc1[N+](=O)[O-]	i
CCC(CC)n1ncc(C)c1NC(=O)c1cc(C)nc(C)n1	i
Cc1ccccc1OCc1nc(C#N)c(N2CCCCC2)o1	68%*
Cn1c(=O)cc2c3c(c(Br)ccc31)C(=O)c1ccccc1-2	i
SMILES	ST2 IL33 inh
COc1ccc(CCNC(=O)c2ccccc2Br)cc1	i
Nc1c(Cl)cc(Cl)cc1[N+](=O)[O-]	37%*
Cc1ccc2c(c1)c1nc3ccccc3nc1n2CCN1CCOCC1	i
O[C@H]1CN[C@H](c2nc(-c3ccc(C(F)(F)F)cc3)no2)C1	i
CNC(=O)c1ccc(/C=C2\Sc3ccccc3N(Cc3ccc(F)cc3)C2=O)cc1	i
c1ccc(C(c2ccccc2)N2CCN(Cc3nc(CC4CC4)no3)CC2)cc1	i
CC1(C)CC(=O)C2=C(C1)Nc1nc(SCc3ccccc3Cl)nn1C2c1cccnc1 (configuration not stated)	31%*!
CC1CCCC(NC(=O)CNC(=O)Cn2ccc3ccccc3c2=O)C1C (configuration not stated)	i
CCC(=O)Nc1cccc(C(=O)N(CC)CC2CCOCC2)c1	i
Cc1ccc(-c2noc(COc3ccccc3Cl)n2)cc1	i
Cc1ccccc1-c1cc(O)c2c(c1)CN(CCCn1nnnc1C)CCO2	i
Cc1ccc(C(=O)Nc2ccc(N3CCOCC3)c(Cl)c2)cc1[N+](=O)[O-]	i
COc1ccc(-c2csc(/C(C#N)=C/c3cccs3)n2)cc1	50%*
CCN(CC)C(=O)C1CCCN(Cc2ccc(C)cc2C)C1 (configuration not stated)	i
CC1CCN([C@@H]2[C@H](O)[C@H](CO)O[C@@H]2CNC(=O)c2cccs2)CC1	i
O=C1C(=O)N(CCc2ccccc2)C(c2ccc(Cl)cc2)C1=C(O)c1ccccc1 (configuration not stated)	i
Cc1cc(-c2ccccc2)c(C#N)c(N)n1	i
CC1CN(CCC(=O)Nc2ccc(Br)cc2)CC(C)O1 (configuration not stated)	i
CN(C)c1ccc(/C=C/c2ccnc3ccccc23)cc1	43%*
Cc1ccccc1OCCOc1ccc([N+](=O)[O-])cc1/C=C1\C(=O)NN(c2ccccc2)C1=O	35%*
COc1cccc(-c2nc3cc(N=Cc4ccc([N+](=O)[O-])cc4)ccc3o2)c1	i
Cc1cc(C)c(S(=O)(=O)NCCn2c(-c3ccccc3)nc3cccnc32)cc1C	i
C/C(=C\C(=O)NCCCC1NC(=O)C(CCCNC(=O)/C=C(\C)CCO)NC1=O)CCO (configuration not stated)	i
Nc1ncnc(Nc2ccc(Oc3ccccc3)cc2)c1[N+](=O)[O-]	i
